Source: the supplement of paper PMC10849652
About 7,900 targets were measured; listed, in parts, are those with a hit and a random draw of the rest. About 0.6% of all pairs of compound and target were hits. Values without a mark were called inactive.

How the values were obtained:
Assay in all cases: log2 fold change, soluble protein after heating vs DMSO (PISA); higher = thermal stabilisation; K562 cells, 10 uM, 30 min; active = over 0.2 and 3.5 SD of the protein, either way, in both replicates (recomputed)
[1] = compound: C#Cc1cccc(Nc2ncnc3cc(OCCOC)c(OCCOC)cc23)c1 [erlotinib]
Method in brief: (§1)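 Quantification of soluble protein used TMTpro 16plex LC-MS/MS, with channel sums equalised. Samples were the supernatant after 21,000xg for 90 min of pooled aliquots from K562 cells (2×10^6 cells/mL) treated with 10 μM compound for 30 min, heated for 3 min over 48°C-58°C, and extracted in PBS with 0.5% NP-40 at 4°C. Values, from duplicates, describe thermal stability against control samples on a log2 fold-change scale.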

[2] = compound: C/C(=N\NC(=O)C1=CC(=CC=C1)S(=O)(=O)N2CCOCC2)/C3=C(C=CC(=C3)Cl)O
Method in brief: as §1

[3] = compound: C1=CC(=C(C=C1Cl)C2=NC3=NC=CN=C3C(=N2)NC4=CC=NC=C4)F
Method in brief: as §1

[4] = compound: C1=CC(=CC=C1C2=NC3=C(N2)C=C(C=C3)C(=O)N)OC4=CC=C(C=C4)Cl
Method in brief: as §1

[5] = compound: C1=CC2=C(C=CC(=C2)/C=C\3/C(=O)NC(=NCC4=CC=CS4)S3)N=C1
Method in brief: as §1

[6] = compound: C1=CC2=NC=CN=C2C=C1/C=C/3\C(=O)NC(=O)S3
Method in brief: as §1

[7] = compound: C1=CC=C(C=C1)C2=NC(=C(N2)C3=CC=NC=C3)C4=CC(=C(C=C4)Cl)O
Method in brief: as §1

[8] = compound: C1=CC=C2C(=C1)C3=NNC4=CC=CC(=C43)C2=O
Method in brief: as §1

[9] = compound: C1CCN(C1)C(=O)NC2=CC=CC(=C2)NC3=NC=C(C(=N3)NCCC4=CN=CN4)Br
Method in brief: as §1

[10] = compound: C1CN(CCC1(CC2=CC=C(C=C2)Cl)N)C3=NC=NC4=C3C=CN4
Method in brief: as §1

[11] = compound: C1COCCN1CCN2C3=CC=CC=C3N=C2NC(=O)C4=CC(=CC=C4)[N+](=O)[O-] [IRAK-1-4 Inhibitor I]
Method in brief: as §1

[12] = compound: C=CC(=O)N1CCC[C@@H](n2nc(-c3ccc(Oc4ccccc4)cc3)c3c(N)ncnc32)C1 [ibrutinib]
Method in brief: as §1

[13] = compound: CC(=O)c1cnc2ccc(-c3cc(Cl)c(O)c(Cl)c3)nc2c1N[C@H]1CC[C@H](CN(C)C)CC1
Method in brief: as §1

[14] = compound: CC(C)(C)Cn1c(N)nc2ccc(-c3[nH]c(C(C)(C)C)nc3-c3ccc(F)cc3)nc21 [ralimetinib]
Method in brief: as §1

[15] = compound: CC(C)(O)CC(=O)NCCn1ccc2ncnc(Nc3ccc(Oc4cccc(C(F)(F)F)c4)c(Cl)c3)c21
Method in brief: as §1

[16] = compound: CC(C)C1=C2N=C(C=C(N2N=C1)NCC3=CC=CC=C3)NCCCCCCN
Method in brief: as §1

[17] = compound: CC(C)C[C@@H](C=O)NC(=O)[C@H](CC(C)C)NC(=O)[C@H](CC(C)C)NC(=O)OCc1ccccc1
Method in brief: as §1

[18] = compound: CC(C)N(C[C@H]1O[C@@H](n2cnc3c(N)ncnc32)[C@H](O)[C@@H]1O)[C@H]1C[C@@H](CCc2nc3cc(C(C)(C)C)ccc3[nH]2)C1 [pinometostat]
Method in brief: as §1

[19] = compound: CC1=C(C(CC(=O)N1)C2=CC=C(C=C2)C(F)(F)F)C(=O)NC3=C(C=C4C(=C3)C=NN4)F
Method in brief: as §1

[20] = compound: CC1=C(C2=C(C=C1)C(=O)C3=CC=CC=C3N2CCCN)C
Method in brief: as §1

Chain of UniProt Q7L4I2 (Q7L4I2 whole entry, looked up): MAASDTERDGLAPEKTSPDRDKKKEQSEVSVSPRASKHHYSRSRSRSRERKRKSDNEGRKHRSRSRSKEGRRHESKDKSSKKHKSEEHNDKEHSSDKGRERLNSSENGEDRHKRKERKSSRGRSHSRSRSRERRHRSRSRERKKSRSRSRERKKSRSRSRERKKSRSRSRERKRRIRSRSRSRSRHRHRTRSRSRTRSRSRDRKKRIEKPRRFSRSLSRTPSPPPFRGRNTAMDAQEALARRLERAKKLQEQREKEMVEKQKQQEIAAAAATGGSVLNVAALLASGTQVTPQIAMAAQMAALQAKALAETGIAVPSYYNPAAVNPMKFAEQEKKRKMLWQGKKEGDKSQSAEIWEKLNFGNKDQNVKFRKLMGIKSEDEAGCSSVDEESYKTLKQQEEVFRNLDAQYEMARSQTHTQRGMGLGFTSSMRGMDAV
Chain of UniProt Q9H6H4 (Q9H6H4 whole entry, looked up): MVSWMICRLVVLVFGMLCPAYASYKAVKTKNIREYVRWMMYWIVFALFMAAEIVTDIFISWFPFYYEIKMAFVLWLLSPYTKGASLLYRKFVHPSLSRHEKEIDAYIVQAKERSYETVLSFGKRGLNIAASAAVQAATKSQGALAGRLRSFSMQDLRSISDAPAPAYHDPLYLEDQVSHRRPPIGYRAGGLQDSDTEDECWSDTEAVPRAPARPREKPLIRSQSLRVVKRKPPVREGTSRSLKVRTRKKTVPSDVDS
Chain of UniProt Q6NT16 (Q6NT16 whole entry, looked up): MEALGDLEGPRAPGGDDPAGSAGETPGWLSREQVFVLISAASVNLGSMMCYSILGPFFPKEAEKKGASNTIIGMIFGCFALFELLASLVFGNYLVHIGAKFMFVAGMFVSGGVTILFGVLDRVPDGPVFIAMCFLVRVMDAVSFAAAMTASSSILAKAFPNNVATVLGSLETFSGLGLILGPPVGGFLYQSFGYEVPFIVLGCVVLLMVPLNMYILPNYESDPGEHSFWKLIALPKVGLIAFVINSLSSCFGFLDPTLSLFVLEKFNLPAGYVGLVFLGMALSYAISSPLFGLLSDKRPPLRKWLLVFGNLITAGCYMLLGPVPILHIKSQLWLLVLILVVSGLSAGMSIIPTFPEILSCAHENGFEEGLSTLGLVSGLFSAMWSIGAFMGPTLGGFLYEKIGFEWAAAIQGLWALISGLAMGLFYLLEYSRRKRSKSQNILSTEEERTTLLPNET
Chain of UniProt Q8NBN7 (Q8NBN7 whole entry, looked up): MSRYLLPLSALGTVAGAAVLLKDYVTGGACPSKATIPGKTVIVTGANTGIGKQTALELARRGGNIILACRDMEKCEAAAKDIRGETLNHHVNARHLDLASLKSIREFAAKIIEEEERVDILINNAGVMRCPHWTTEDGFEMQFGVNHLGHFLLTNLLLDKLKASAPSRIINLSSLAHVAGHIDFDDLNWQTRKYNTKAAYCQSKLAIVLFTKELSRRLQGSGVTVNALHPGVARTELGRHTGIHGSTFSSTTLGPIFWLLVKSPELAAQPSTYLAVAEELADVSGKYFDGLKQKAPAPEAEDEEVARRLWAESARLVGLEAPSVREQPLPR
Chain of UniProt Q5VTB9 (Q5VTB9 whole entry, looked up): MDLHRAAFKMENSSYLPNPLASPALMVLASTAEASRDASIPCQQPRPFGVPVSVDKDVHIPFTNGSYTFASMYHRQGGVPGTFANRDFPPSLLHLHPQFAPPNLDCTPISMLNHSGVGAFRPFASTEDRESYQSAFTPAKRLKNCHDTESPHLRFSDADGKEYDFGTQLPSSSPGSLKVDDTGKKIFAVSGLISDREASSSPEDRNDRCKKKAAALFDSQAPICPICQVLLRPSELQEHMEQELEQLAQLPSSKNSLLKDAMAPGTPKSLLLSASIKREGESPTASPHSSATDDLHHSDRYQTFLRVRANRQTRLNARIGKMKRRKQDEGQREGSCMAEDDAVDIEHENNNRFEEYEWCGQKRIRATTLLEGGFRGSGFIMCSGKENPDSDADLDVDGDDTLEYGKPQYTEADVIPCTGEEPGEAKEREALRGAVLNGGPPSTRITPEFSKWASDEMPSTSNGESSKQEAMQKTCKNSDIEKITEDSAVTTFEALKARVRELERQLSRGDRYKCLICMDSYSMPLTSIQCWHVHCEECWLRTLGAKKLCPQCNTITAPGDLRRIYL
Chain of UniProt O14730 (O14730 whole entry, looked up): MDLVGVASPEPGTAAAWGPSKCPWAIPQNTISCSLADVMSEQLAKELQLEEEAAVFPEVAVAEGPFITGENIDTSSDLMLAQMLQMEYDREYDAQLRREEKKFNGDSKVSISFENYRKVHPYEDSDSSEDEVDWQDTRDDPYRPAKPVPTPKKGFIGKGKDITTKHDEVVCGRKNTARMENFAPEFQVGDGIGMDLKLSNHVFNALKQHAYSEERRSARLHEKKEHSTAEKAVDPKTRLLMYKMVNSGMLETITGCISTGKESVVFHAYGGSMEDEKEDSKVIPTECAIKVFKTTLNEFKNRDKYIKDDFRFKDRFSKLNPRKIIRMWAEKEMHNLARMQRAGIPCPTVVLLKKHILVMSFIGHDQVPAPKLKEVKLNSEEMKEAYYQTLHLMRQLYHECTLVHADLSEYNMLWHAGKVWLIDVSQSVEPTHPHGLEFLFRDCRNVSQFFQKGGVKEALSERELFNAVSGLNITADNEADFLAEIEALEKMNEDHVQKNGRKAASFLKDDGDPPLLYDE
Chain of UniProt Q13530 (Q13530 whole entry, looked up): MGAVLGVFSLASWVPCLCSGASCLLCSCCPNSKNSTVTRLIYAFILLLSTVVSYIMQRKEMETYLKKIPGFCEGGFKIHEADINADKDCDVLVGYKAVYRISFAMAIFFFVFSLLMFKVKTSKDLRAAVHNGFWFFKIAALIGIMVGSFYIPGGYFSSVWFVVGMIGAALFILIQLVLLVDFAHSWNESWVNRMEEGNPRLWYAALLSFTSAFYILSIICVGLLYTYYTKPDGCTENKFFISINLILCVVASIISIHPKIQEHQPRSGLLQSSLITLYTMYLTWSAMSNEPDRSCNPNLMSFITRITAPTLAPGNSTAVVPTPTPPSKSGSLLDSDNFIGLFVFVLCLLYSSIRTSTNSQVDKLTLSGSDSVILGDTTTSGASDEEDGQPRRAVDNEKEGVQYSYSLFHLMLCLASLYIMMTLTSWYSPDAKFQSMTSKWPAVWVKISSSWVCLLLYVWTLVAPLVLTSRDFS
Chain of UniProt Q5T160 (Q5T160 whole entry, looked up): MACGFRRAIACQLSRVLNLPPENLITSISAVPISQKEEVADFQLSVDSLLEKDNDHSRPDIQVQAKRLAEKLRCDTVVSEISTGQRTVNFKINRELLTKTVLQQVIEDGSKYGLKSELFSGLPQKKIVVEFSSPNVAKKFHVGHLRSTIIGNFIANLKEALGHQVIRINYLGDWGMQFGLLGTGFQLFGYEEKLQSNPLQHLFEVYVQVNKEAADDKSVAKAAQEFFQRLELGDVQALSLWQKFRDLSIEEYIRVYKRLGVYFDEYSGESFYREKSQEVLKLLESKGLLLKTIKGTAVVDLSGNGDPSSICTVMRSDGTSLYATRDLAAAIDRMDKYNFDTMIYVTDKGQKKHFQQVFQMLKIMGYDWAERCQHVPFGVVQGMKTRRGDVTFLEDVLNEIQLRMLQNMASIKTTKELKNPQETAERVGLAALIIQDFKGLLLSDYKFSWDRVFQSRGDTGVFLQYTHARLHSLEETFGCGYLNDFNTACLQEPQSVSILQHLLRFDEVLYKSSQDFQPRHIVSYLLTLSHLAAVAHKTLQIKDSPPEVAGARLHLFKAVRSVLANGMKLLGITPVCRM
Chain of UniProt P63208 (P63208 whole entry, looked up): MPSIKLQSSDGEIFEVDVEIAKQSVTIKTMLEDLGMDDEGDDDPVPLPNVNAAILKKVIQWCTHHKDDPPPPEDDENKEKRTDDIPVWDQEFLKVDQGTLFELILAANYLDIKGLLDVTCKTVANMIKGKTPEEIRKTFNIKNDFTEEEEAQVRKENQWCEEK
Chain of UniProt Q9NX18 (Q9NX18 whole entry, looked up): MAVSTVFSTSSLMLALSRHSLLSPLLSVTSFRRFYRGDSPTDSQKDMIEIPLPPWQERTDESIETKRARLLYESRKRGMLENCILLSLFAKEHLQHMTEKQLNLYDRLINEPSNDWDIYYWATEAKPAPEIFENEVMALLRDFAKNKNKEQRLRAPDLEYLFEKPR

Row | Target | log2 fold change [1] | log2 fold change [2] | log2 fold change [3] | log2 fold change [4] | log2 fold change [5] | log2 fold change [6] | log2 fold change [7] | log2 fold change [8] | log2 fold change [9] | log2 fold change [10] | log2 fold change [11] | log2 fold change [12] | log2 fold change [13] | log2 fold change [14] | log2 fold change [15] | log2 fold change [16] | log2 fold change [17] | log2 fold change [18] | log2 fold change [19] | log2 fold change [20]
1 | RPS4X (UniProt P62701) | -0.177 | -0.092 | -0.37 | 0.054 | -0.042 | -0.033 | -0.043 | 0.043 | 0.076 | -0.221 | -0.129 | 0.025 | 0.126 | 0.106 | 0.003 | -0.025 | 0.074 | 0.273 | 0.048 | -0.679 (active)
2 | RBM26 isoform 2 (UniProt Q5T8P6) | 0.174 | 0.216 | 0.25 | -0.004 | -0.018 | 0 | 0.113 | 0.002 | -0.027 | 0.012 | -0.086 | 0.032 | -0.179 | -0.021 | -0.16 | -0.295 | 0.024 | -0.022 | 0.014 | 0.06
3 | SDHAF2 (UniProt Q9NX18) | -0.021 | 0.304 (active) | 0.083 | 0.018 | -0.102 | 0.051 | -0.035 | 0.114 | 0.068 | -0.091 | 0.013 | -0.004 | 0.124 | -0.044 | -0.011 | -0.042 | 0.084 | -0.014 | 0.015 | -0.01
4 | RARS2 (UniProt Q5T160) | 0.009 | 0.057 | 0.063 | 0.029 | 0.015 | 0.014 | 0.056 | 0 | 0.022 | 0.038 | 0.053 | 0.003 | -0.012 | -0.039 | -0.081 | -0.214 | -0.061 | -0.032 | -0.011 | -0.007
5 | SKP1 (UniProt P63208) | -0.003 | -0.036 | 0.05 | -0.011 | -0.048 | 0.045 | 0.047 | 0.009 | -0.006 | 0.03 | 0.069 | 0.054 | 0.03 | -0.02 | -0.045 | 0.068 | -0.069 | -0.08 | 0.042 | -0.049
6 | RSRC2 (UniProt Q7L4I2) | 0.023 | -0.01 | -0.009 | -0.012 | -0.05 | 0.018 | 0.019 | -0.032 | 0 | 0.012 | 0.03 | -0.035 | -0.284 (active) | 0.012 | -0.033 | -0.013 | -0.026 | -0.019 | 0.028 | 0.016
7 | RPL38 (UniProt P63173) | 0.024 | -0.05 | -0.148 | 0.026 | -0.102 | -0.025 | -0.027 | 0.026 | 0.033 | -0.106 | 0.014 | 0.01 | 0 | 0.043 | 0.113 | 0 | 0.124 | 0.07 | 0.013 | -0.026
8 | RDH13 (UniProt Q8NBN7) | 0.019 | -0.004 | 0.082 | 0.01 | 0.127 | -0.024 | 0.005 | 0.007 | 0.05 | 0.007 | 0.012 | 0.03 | -0.054 | -0.031 | -0.061 | -0.184 | -0.029 | -0.057 | -0.051 | 0.111
9 | RNF220 (UniProt Q5VTB9) | 0.017 | 0.034 | 0.017 | 0.011 | 0.034 | 0.03 | 0.026 | 0.011 | -0.008 | -0.022 | 0.017 | -0.032 | -0.02 | -0.045 | 0.021 | -0.011 | -0.046 | -0.076 | -0.023 | 0.004
10 | RNF14 (UniProt Q9UBS8) | -0.006 | 0.038 | 0.048 | 0.043 | 0.015 | -0.019 | 0.014 | -0.029 | 0.002 | 0.071 | 0.019 | 0.006 | 0.011 | -0.008 | -0.035 | -0.039 | 0.014 | -0.075 | 0.006 | -0.05
11 | RSL1D1 (UniProt O76021) | -0.115 | -0.156 | -0.504 | 0.073 | -0.054 | 0.057 | -0.141 | -0.086 | 0.016 | -0.193 | -0.071 | -0.011 | 0.22 | 0.105 | 0.212 | 0.538 | 0.076 | 0.393 | -0.072 | -0.299
12 | SLC18B1 (UniProt Q6NT16) | -0.011 | -0.09 | 0.067 | 0.06 | 0.108 | 0 | 0.12 | 0.002 | -0.037 | 0.081 | 0.135 | 0.042 | 0.016 | -0.044 | -0.023 | -0.356 (active) | -0.05 | 0.02 | 0.05 | -0.036
13 | RABGAP1L isoform 3 (UniProt Q5R372) | 0.087 | 0.052 | 0.161 | -0.021 | 0.029 | 0.033 | -0.001 | 0.035 | 0.004 | 0.007 | 0.057 | 0.02 | 0.011 | -0.012 | -0.206 | -0.068 | -0.034 | -0.006 | -0.137 | 0.055
14 | SERINC3 (UniProt Q13530) | -0.051 | 0.016 | -0.064 | 0.041 | -0.043 | 0.063 | 0.006 | 0.029 | 0.007 | 0.06 | -0.006 | -0.01 | -0.027 | -0.14 | -0.304 | -0.399 (active) | 0.17 | -0.01 | 0 | -0.039
15 | RIOK3 (UniProt O14730) | 0.037 | 0.014 | 0.062 | 0.003 | -0.019 | 0.048 | -0.033 | 0.02 | 0.024 | -0.025 | 0.087 | 0.002 | 0.024 | -0.009 | -0.083 | -0.009 | 0.021 | -0.011 | 0.019 | -0.231 (active)
16 | REEP4 (UniProt Q9H6H4) | -0.024 | 0.027 | -0.049 | 0.026 | -0.018 | 0.005 | 0.063 | -0.04 | 0.047 | -0.081 | 0.005 | -0.003 | -0.198 | 0.164 | -0.049 | -0.157 | 0.041 | 0.13 | 0.04 | 0.036
